Assay results reported in PubChem BioAssay AID1159580 (chemical genetic matrix, 2015).
Several values for one entry are separate records, joined by “and”; a condition that tells them apart may be missing. Identical values can stand only once. The whole screen tested about 5,500 compounds, of which about 2,000 (36%) were called active. About 18% were inconclusive and are not listed. Cut-off read from the data, not from the text of the source: active = normalized growth mostly below about 0.91 (no sharp cut-off); inconclusive = no clear call, values can overlap the other calls; inactive = mostly above about 0.92. Some of the results follow.

Test: chemical genetic growth profiling, strain panel (AID 1159580);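 note: tested at 20 µM; growth read once vehicle control cultures reached saturation at 30 °C; 1 = growth at the plate median or of vehicle wells; lower values mean less growth of the strain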
Conditions: S. cerevisiae deletion strains, growth OD

Measured: normalized growth

COc1ccc2c(c1)OC[C@@H](Cc1ccc(OC)c(OC)c1)[C@@H]2O
active: locus YDR137W, strain rgp1, hits give low values 0.802
inactive: locus YAL013W, strain DEP1, hits give low values 1.01 | locus YAL021C, strain ccr4, hits give low values 0.999 | locus YAL026C, strain drs2, hits give low values 1 | locus YAL030W, strain snc1, hits give low values 0.994 | locus YBL061C, strain skt5, hits give low values 0.99 | locus YBR009C, strain hhf1, hits give low values 0.98 | locus YBR021W, strain FUR4, hits give low values 0.984 | locus YBR023C, strain chs3, hits give low values 0.998 | locus YBR171W, strain sec66, hits give low values 0.99 | locus YBR229C, strain ROT2, hits give low values 1 | locus YBR231C, strain swc5, hits give low values 1 | locus YBR279W, strain paf1, hits give low values 1 | locus YCL011C, strain gbp2, hits give low values 1 | locus YCL016C, strain dcc1, hits give low values 0.999 | locus YCL029C, strain bik1, hits give low values 0.988 | locus YCL069W, strain vba3, hits give low values 0.996 | locus YCR088W, strain abp1, hits give low values 0.983 | locus YDL005C, strain med2, hits give low values 0.975 | locus YDL035C, strain GPR1, hits give low values 0.99 | locus YDL040C, strain nat1, hits give low values 0.994 | locus YDL074C, strain BRE1, hits give low values 0.982 | locus YDL101C, strain DUN1, hits give low values 1.01 | locus YDL134C, strain PPH21, hits give low values 1 | locus YDL185W, strain tfp1, hits give low values 0.997 | locus YDL192W, strain arf1, hits give low values 0.988 | locus YDR001C, strain nth1, hits give low values 0.998 | locus YDR069C, strain doa4, hits give low values 0.996 | locus YDR101C, strain arx1, hits give low values 0.983 | locus YDR150W, strain NUM1, hits give low values 1 | locus YDR159W, strain sac3, hits give low values 0.94 | locus YDR162C, strain NBP2, hits give low values 0.999 | locus YDR195W, strain ref2 0.973 | locus YDR297W, strain sur2, hits give low values 0.985 | locus YDR318W, strain mcm21, hits give low values 0.96 | locus YDR334W, strain swr1, hits give low values 1.01 | locus YDR335W, strain msn5, hits give low values 1.01 | locus YDR388W, hits give low values 0.985 | locus YDR392W, strain spt3, hits give low values 0.91 | locus YDR502C, strain sam2, hits give low values 0.977 | locus YEL003W, strain gim4, hits give low values 1 | locus YEL037C, strain rad23, hits give low values 1.01 | locus YEL061C, strain CIN8 (second series), hits give low values 1 | locus YEL061C, strain CIN8, hits give low values 0.999 | locus YER015W, strain faa2, hits give low values 1 | locus YER016W, strain bim1, hits give low values 0.986 | locus YER110C, hits give low values 0.996 | locus YER111C, strain swi4, hits give low values 0.998 | locus YER155C, strain BEM2 (second series), hits give low values 0.99 | locus YER155C, strain BEM2, hits give low values 0.976 | locus YER167W, strain BCK2, hits give low values 0.958 | locus YFR010W, strain ubp6, hits give low values 0.998 | locus YGL078C, strain dbp3, hits give low values 0.996 | locus YGL086W, strain mad1, hits give low values 0.978 | locus YGL167C, strain pmr1, hits give low values 0.977 | locus YGL173C, strain kem1, hits give low values 1 | locus YGL227W, strain vid30, hits give low values 0.992 | locus YGL240W, strain doc1, hits give low values 1.02 | locus YGL248W, strain PDE1, hits give low values 0.996 | locus YGL253W, strain hxk2, hits give low values 1.02 | locus YGR078C, strain PAC10, hits give low values 1.01 | locus YGR135W, strain pre9, hits give low values 0.997 | locus YGR229C, strain SMI1, hits give low values 0.993 | locus YGR252W, strain gcn5, hits give low values 0.922 | locus YHR013C, strain ard1, hits give low values 0.966 | locus YHR027C, strain rpn1, hits give low values 1.02 | locus YHR030C, strain SLT2, hits give low values 0.995 and 1.01 | locus YHR079C, strain IRE1 (second series), hits give low values 0.981 | locus YHR079C, strain IRE1, hits give low values 1.01 | locus YHR094C, strain hxt1, hits give low values 0.989 | locus YHR129C, strain ARP1, hits give low values 0.993 | locus YHR142W, strain chs7, hits give low values 1.01 | locus YHR200W, strain rpn10, hits give low values 0.987 | locus YIL066C, strain RNR3, hits give low values 1 | locus YIL073C, strain SPO22, hits give low values 0.998 | locus YIL125W, strain kgd1, hits give low values 0.996 | locus YIR030C, strain dcg1, hits give low values 0.986 | locus YJL092W, strain hpr5, hits give low values 0.994 | locus YJL095W, strain BCK1 (second series), hits give low values 1 | locus YJL095W, strain BCK1, hits give low values 0.989 and 0.952 | locus YJL115W, strain asf1, hits give low values 1 | locus YJL129C, strain trk1, hits give low values 0.94 | locus YJL134W, strain LCB3, hits give low values 1 | locus YJL154C, strain vps35, hits give low values 1 | locus YJL164C, strain tpk1, hits give low values 0.99 | locus YJL166W, strain qcr8, hits give low values 1.01 | locus YJL168C, strain set2, hits give low values 0.99 | locus YJL187C, strain SWE1 (second series), hits give low values 1 | locus YJL187C, strain SWE1, hits give low values 0.998 | locus YJR043C, strain POL32, hits give low values 0.953 | locus YJR066W, strain TOR1, hits give low values 0.975
